Source: PubChem (National Center for Advancing Translational Sciences (NCATS))
This is a sample that favours compounds with a hit; in the whole collection about 2.7% have one here.
Nrf2 inh: Nrf2 pathway inhibition | A549 ARE-Fluc reporter, luciferase luminescence, 18-24 h | Potency, µM (doses to about 46 µM), without a hit: at the highest dose activity change, negative = inhibition, usual class: inhibitors | hit rate 2.1% among 360,000 | AID 504444; also: potency is read from the fitted curve at half-maximal effect; % is scaled to controls: 0 for no effect and ±100 for the full control effect; nearly all actives have a fitted effect of over 60% in size
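In this cell-based qHTS, ARE-driven firefly luciferase in A549 cells reports Nrf2 activity; the luminescent signal after BugLite lysis is the measured value, with a prior CellTiter-Fluor read for cell health.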
12-LOX inh: inhibitors of human 12S-lipoxygenase ALOX12. P18054. purified 12hLO, xylenol orange hydroperoxide absorbance. Potency, µM (highest dose often 108 µM), for inactives: top-dose activity change, negative = inhibition, hits mostly inhibitors. hit rate 1.1% among 580,000; also: potency is read from the fitted curve at half-maximal effect; % is scaled to controls: 0 for no effect and ±100 for the full control effect
Target sequence (P18054 whole entry, looked up): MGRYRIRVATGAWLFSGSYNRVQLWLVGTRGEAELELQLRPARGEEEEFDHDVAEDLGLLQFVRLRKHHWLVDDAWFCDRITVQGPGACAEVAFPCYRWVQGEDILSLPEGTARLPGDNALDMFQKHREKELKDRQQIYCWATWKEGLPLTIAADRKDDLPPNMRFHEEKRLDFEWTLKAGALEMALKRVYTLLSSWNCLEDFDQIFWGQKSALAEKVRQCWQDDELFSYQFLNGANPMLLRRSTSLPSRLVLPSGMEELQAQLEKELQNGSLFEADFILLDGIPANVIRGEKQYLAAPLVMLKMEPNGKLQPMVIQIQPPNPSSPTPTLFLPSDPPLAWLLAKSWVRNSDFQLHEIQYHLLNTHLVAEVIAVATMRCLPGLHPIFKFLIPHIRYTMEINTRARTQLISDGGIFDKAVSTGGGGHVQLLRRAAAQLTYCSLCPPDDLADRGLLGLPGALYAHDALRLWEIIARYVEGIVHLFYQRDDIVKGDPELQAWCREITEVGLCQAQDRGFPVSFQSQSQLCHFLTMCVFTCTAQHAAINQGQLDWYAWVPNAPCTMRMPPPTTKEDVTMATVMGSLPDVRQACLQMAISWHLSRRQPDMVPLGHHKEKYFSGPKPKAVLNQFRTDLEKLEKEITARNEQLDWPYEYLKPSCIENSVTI
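Purified human 12hLO at 150 nM in 25 mM Hepes, 0.01% Triton X-100, pH 7.0, preincubated 15 min at room temperature with compound. Reaction started with 40 uM arachidonic acid, 30 min at room temperature. Hydroperoxide measured by Fe-xylenol orange, 573/405 nm absorbance ratio.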
Nrf2 activator: activates Nrf2 signaling; AREc32 ARE-luciferase reporter (MCF7-derived line), luminescence, 24 h; Potency, µM (doses to about 46.1 µM), for inactives: top-dose activation, usual class: activators; hit rate 0.31% among 410,000; AID 624171; also: potency is read from the fitted curve at half-maximal effect; % of control where 0% means no effect; nearly all actives have a fitted effect of over 65% in size
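Reporter line AREc32 (ARE-Fluc), seeded overnight in OPTI-MEM with 5% FBS; compound pin-transferred, 24 hr at 37 deg C, 5% CO2; luminescent read-out.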
A549 viability: kills or reduces viability of A549 cells in Nrf2 counter-screen. hit rate 0.16% among 390,000. Potency, µM (doses to about 46 µM), without a hit: at the top dose activity change, negative = cytotoxicity, hits mostly inhibitors. A549 ARE-Fluc cells, CellTiter-Fluor viability, 18-24 h; also: potency is read from the fitted curve at half-maximal effect; % is scaled to controls: 0 for no effect and ±100 for the full control effect
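A549 ARE-Fluc cells in 5% FBS OPTI-MEM, 5000 cells/well, rested 2 h then exposed to compounds in concentration-response for 18-24 h at 37 °C. Viability by CellTiter-Fluor fluorescence (Ex 405/Em 525) after 30 min; luciferase luminescence (BugLite, 15 min, RT) read afterwards.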
LDHA block: blocks human lactate dehydrogenase A | AID 1347041 | purified LDHA, NADH/diaphorase-resazurin fluorescence; active compounds read low | P00338 | activity change, % (values are at about 110 or 230 µM) | hit rate 0.15% among 480,000; in the data active = activity change below about -30%; inconclusive = mostly about -25% to -30%;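 also: plate controls were DMSO wells for no effect and wells without enzyme for full effect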
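Enzyme activity of human lactate dehydrogenase 5 (2 nM; 0.06 mM NADH, 0.2 mM pyruvate, 5 min, RT) is measured via a resazurin/diaphorase fluorescence readout of residual NADH.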
mIDH1 inhibitor: blocks human mutant IDH1 R132H enzyme | O75874 | IDH1-R132H enzyme, NADPH consumption, diaphorase/resazurin fluorescence | Potency, µM (titrated, usually from 76.6 µM), for inactives: top-dose activity change, negative = inhibition, usual class: inhibitors | hit rate 0.093% among 390,000 | AID 602179; also: potency is read from the fitted curve at half-maximal effect; % is scaled to controls: 0 for no effect and ±100 for the full control effect; nearly all actives have a fitted effect of over 65% in size
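IDH1-R132H (0.5 ug/mL) preincubated 30 min with compound, then NADPH (0.016 mM) and alpha-KG (2 mM) added; 80 min at RT, pH 7.5. Remaining NADPH coupled via diaphorase/resazurin to fluorescence (540/590 nm); concentration-response curves normalized to no-enzyme control.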
* = called active by the depositor; ? = inconclusive; . = no result given. Unless noted, calls follow the shape of the dose curve; as a rule, active = well fitted curve in the direction sought with a large enough effect; inconclusive = small, poorly fitted or top-dose-only effect, or another doubt; inactive = no such curve, though single readings can be large; an effect the other way counts as inactive or inconclusive.

SMILES | Nrf2 inh | 12-LOX inh | Nrf2 activator | A549 viability | LDHA block | mIDH1 inhibitor
Cc1nn(-c2ccccc2)cc1/C=N/NC(N)=S | 4% | ? | 7% | -7% | 0 | 4%
C[C@H](CO)N1C[C@H](C)[C@@H](CN(C)Cc2ccc(Cl)c(Cl)c2)Oc2c(NC(=O)C3CCOCC3)cccc2C1=O | -13% | -4% | 6% | -2% | 3 | -3%
CCc1ccc(OCc2nc(-c3ccc(-n4cccc4)cc3)no2)cc1 | ? | 0% | 0% | -3% | 2 | .
O=C(N/N=C\C=C\c1ccc([N+](=O)[O-])o1)c1cccs1 | 0% | 0% | ? | -7% | -30* | -1%
CC(=O)c1cccc(NS(=O)(=O)c2ccc3[nH]c4c(c3c2)CCCCC4)c1 | 16µM* | ? | -3% | -18% | 3 | 2%
Cc1cccc(N2CCN(C(=O)C3CCN(S(=O)(=O)N4CCOCC4)CC3)CC2)c1C | 21µM* | 2% | 4% | 2% | -13 | 10%
O=C(Nc1ccc(-c2noc(/C=C/c3ccccc3)n2)cc1)c1ccc(Br)o1 | . | 28µM* | . | . | -3 | .
Cc1[nH]c2ccccc2c1C(=O)C(C)Sc1nnc(CCC(N)=O)n1CC(C)C (centres undefined) | . | -4% | . | . | 1 | .
Cc1nn(-c2cccc(C(F)(F)F)c2)c(=O)c2ccccc12 | 0% | ? | 3.5µM* | 5% | -3 | 4%
Cc1ccc(NC(=O)COc2cccc(/C=C3\SC(=S)N(CCC(=O)O)C3=O)c2)cc1Cl | 3% | 13% | 5% | -11% | -36* | -12%
O=C1OCC(CO)(CO)N=C1NNc1ccccc1[N+](=O)[O-] | 3% | 11µM* | 2% | -5% | -1 | 2%
CCOC(=O)N1CCN(C(=O)c2ccc(CSc3ccc(Cl)cc3)cc2)CC1 | 18µM* | -1% | 5% | -24% | 1 | 0%
COc1ccccc1CCC(=O)N1CCN(S(=O)(=O)c2cccc(F)c2)CC1 | -4% | 0% | 0% | -8% | -1 | 2%
C=CCOC(=O)c1sc(NC(=O)c2ccco2)nc1C | ? | -14% | 5µM* | . | -5 | 6%
COC(=O)C1=C(C(=O)OC)SC(=C(Cl)C(=S)Sc2ccccn2)S1 | . | 4.5µM* | . | . | 5 | .
COc1ccc(-c2cc3ccc(OCCN4CCN(C)CC4)cc3oc2=O)cc1 | . | -12% | . | . | -3 | .
CC1CN(S(=O)(=O)c2cccc(C(=O)N(C)C3CCN(C)CC3)c2)CC(C)O1 (centres undefined) | 4% | -10% | 0% | -1% | 2 | 15%
CCn1c(C(=O)N2CCC(C(=O)N3CCN(c4cc(C)ccc4C)CC3)CC2)cc2sccc21 | ? | 0% | 0% | -9% | -2 | -7%
CCOc1cc(C2C3=C(CCCC3=O)OC3=C2C(=O)CCC3)cc(Br)c1OCC(=O)O | . | 7% | . | . | -33* | .
CC(c1ccc(S(C)(=O)=O)cc1)N(C)S(=O)(=O)c1cccc(Cl)c1 (centres undefined) | . | 14% | . | . | -5 | .
O=C(NCCCCCCNC(=O)C1CC1)C1CC1 | . | -4% | . | . | 10 | .
O=C(c1ccccc1F)N1CCc2nc(C3CC3)nc(-c3ccc(Cl)cc3)c2C1 | . | 45µM* | . | . | . | .
COc1ccc(C2C=C(c3ccccc3)Nc3nc(NS(=O)(=O)c4ccc(C)cc4)nn32)cc1 (centres undefined) | 18µM* | -28% | -1% | -1% | -8 | -1%
O=C(N/N=C/C(Cl)=C/c1ccccc1)c1ccco1 | ? | -4% | ? | -3% | -4 | 3%
OCc1c[nH]c2ccccc12 | 16% | ? | 4% | -9% | -1 | -2%
